Laboratory results taken from PubChem BioAssay (NCI).
Compounds without any hit were thinned out: in the full panel of roughly 83,000, 20% have a hit.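 Cell lines were cultured in 96-well plates, exposed to a single compound concentration, and assessed for percent growth 48 hours later.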 Values without a mark were called inactive. Active and inactive are the calls of the source. The calls were made as follows: active = growth percent below 10; inactive = the rest.

How the values were obtained:
Assay in all cases: NCI-60 one-dose screen, 48 h (100 = growth as untreated, 0 = no growth, -100 = all killed)
Conditions in all cases: 10 µM unless noted
T-47D breast = tested on: T-47D breast
BT-549 breast = tested on: BT-549 breast
MDA-MB-435 melanoma = tested on: MDA-MB-435 melanoma
SW-620 colon = tested on: SW-620 colon
MCF7 breast = tested on: MCF7 breast
HCT-116 colon = tested on: HCT-116 colon
HCC-2998 colon = tested on: HCC-2998 colon
KM12 colon = tested on: KM12 colon

SMILES | growth (T-47D breast) | growth (BT-549 breast) | growth (MDA-MB-435 melanoma) | growth (SW-620 colon) | growth (MCF7 breast) | growth (HCT-116 colon) | growth (HCC-2998 colon) | growth (KM12 colon)
Nc1ncnc2c1N=C(c1ccc(F)cc1)CC(c1cccc(Nc3ccnc4cc(Cl)ccc34)c1)N2 (stereo not given) | 93.2% | 99.9% | 41.8% | 82.8% | 51.2% | 49.7% | 82.5% | 60.9%
CC(C)CCC[C@@H](C)[C@H]1CC[C@H]2[C@@H]3CC=C4c5sc(Nc6cc(C(F)(F)F)cc(C(F)(F)F)c6)nc5CC[C@]4(C)[C@H]3CC[C@]12C | 95.7% | 98.9% | 104% | 100% | 107% | 99.3% | 101% | 102%
Cc1ccc(O)c(NC(=O)c2cccc(Nc3ccnc(C(F)(F)F)c3)c2)c1 | 21% | 57.9% | 60.2% | 90.8% | 40.7% | 34.9% | 74.3% | 75.9%
Cc1ccc2c(c1)=C/C(=C\c1cc(-c3ccccc3)[nH]c1O)C(=O)N=2 | 40.2% | 29.9% | -1.51% (active) | 32.8% | 21.5% | 17.6% | 56.6% | 28.3%
CCCCCCCCCCOC(=O)c1nn(C(C)=O)c2cc(C)c(C)cc12 | 99.7% | 90.5% | 100% | 97.3% | 94% | 75.4% | 105% | 104%
CCCc1cc(=O)oc2c(C(=O)CC(C)C)c(O)c(CC=C(C)C)c(O)c12 | 13.5% | 1.17% (active) | 24.3% | 27.4% | 7.3% (active) | 14.3% | 11% | 18.9%
C#CCOc1cccc(Nc2ncnc3c2ncn3C2CCN(C(=O)CCl)C2)c1 (stereo not given) | -45.2% (active) | -62.5% (active) | -23.8% (active) | -64.2% (active) | -50.9% (active) | 1.32% (active) | -22.8% (active) | 23.7%
C/C(Cc1ccc(Cl)cc1)=C(\c1ccc(OCCN2CCCCCC2)cc1)c1ccc(OC(=O)c2ccccc2)cc1 | 46.3% | 56.2% | 47.6% | 37.3% | 9.46% (active) | -64.8% (active) | 23.8% | 32%
CN(C)c1ccc(CNCCO)cc1 | 55.5% | 75.7% | 102% | 94.5% | 94% | 72.1% | 109% | 105%
COCCn1cc(-c2nc(-c3c[nH]c4ncccc34)cs2)c2ccccc21 | 4.79% (active) | 43.2% | 7.74% (active) | 68.6% | 9.03% (active) | 66.5% | 34.4% | 16.4%
Clc1ccc(-c2cc(-c3ccccc3)nc(N3CCN(CCCNc4ccnc5cc(Cl)ccc45)CC3)n2)cc1 | -56.1% (active) | 100% | -61.8% (active) | -42.3% (active) | -18.5% (active) | -79.6% (active) | -73.4% (active) | 3.69% (active)
CCN(CC)CCOc1ccc(Nc2ncc3cc(-c4c(Cl)cccc4Cl)c(=O)n(CCOC)c3n2)cc1 | 29.4% | -15.1% (active) | 1.33% (active) | 7.96% (active) | 17.2% | -40.6% (active) | 9.52% (active) | 15.9%
O=C(Nc1nc(Cl)nc(Nc2ccc(N3CCOCC3=O)cc2)n1)c1ccc(Cl)s1 | 71.7% | 106% | 96.4% | 76.1% | 59.1% | 84.3% | 82.3% | 90.6%
COC(=O)c1ccc2c(c1)c1c(C)c3cnccc3c(C)c1n2C | -21.6% (active) | -4.33% (active) | 6.89% (active) | -6.12% (active) | -37.1% (active) | -59.8% (active) | 1.42% (active) | 1.9% (active)
Cn1c(C#N)ccc1-c1ccc(F)c(NC(=O)c2ccc(F)cc2)c1 | 60.4% | 80% | -11.2% (active) | 44.9% | 49.4% | 77.4% | 90.5% | 60.9%
